Results published in publication PMC5540273 (PLoS ONE, 2017).

Key:
Details in all cases: concentration: 1 μM, replicates: in singlicate; n = 1
[1] = tested on: CLK2
[2] = tested on: CLK3
[3] = tested on: CLK4
[4] = tested on: CSF1R-autoinhibited
[5] = tested on: CSF1R
[6] = tested on: CSK
[7] = tested on: CSNK1A1L
[8] = tested on: CSNK1A1
[9] = tested on: CSNK1D
[10] = tested on: CSNK1E
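Note: KINOMEscan kinase panel screen.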

| SMILES | %Inh [1] | %Inh [2] | %Inh [3] | %Inh [4] | %Inh [5] | %Inh [6] | %Inh [7] | %Inh [8] | %Inh [9] | %Inh [10] |
| --- | --- | --- | --- | --- | --- | --- | --- | --- | --- | --- |
| COc1cc(Nc2nccc(N3CCC(NC(=O)Nc4ccc5c(c4)OCO5)C3)n2)cc(OC)c1OC (stereo not drawn) [GSK1379766] | 0% | 2% | 0% | 0% | 41% | 0% | 0% | 0% | 0% | 20% |
| O=C(O)C(F)(F)F.O=c1[nH]ccc2nc(N[C@@H]3CCNC3)nc(Nc3ccc4c(c3)S(=O)(=O)CC4)c12 [GSK2181306] | 95% | 17% | 80% | 0% | 86% | 5% | 90% | 97.7% | 96.7% | 96.3% |
| NCCC(NC(=O)c1cc(Br)c(-c2ccnc3[nH]ccc23)s1)c1ccccc1.O=C(O)C(F)(F)F.O=C(O)C(F)(F)F (stereo not drawn) [GSK1307810] | 37% | 54% | 46% | 43% | 18% | 0% | 71% | 93.9% | 94.1% | 94.1% |
| N#Cc1cnc2cc(-c3cnc(CNCCN4CCOCC4)s3)ccc2c1Nc1ccc(Oc2ccccc2)cc1 [GW664114] | 0% | 0% | 95.2% | 17% | 19% | 96.7% | 7% | 0% | 0% | 39% |
| COC(=O)Nc1nc2cc(Oc3ccc(NC(=O)Nc4cccc(SC)c4)cc3)ccc2[nH]1.Cl [GW697999] | 32% | 23% | 24% | 53% | 99.6% | 0% | 6% | 0% | 17% | 22% |
| CCn1c(-c2nonc2N)nc2c(-c3ccccc3)ncc(OCCCN)c21.O=C(O)C(F)(F)F.O=C(O)C(F)(F)F [GSK260205] | 0% | 5% | 4% | 0% | 2% | 0% | 46% | 69% | 94.2% | 98.7% |
| CCNC(=O)/C=C/c1n[nH]c2cc(Sc3ccccc3C(=O)NC)ccc12 | 0% | 14% | 3% | 36% | 99.8% | 3% | 0% | 21% | 0% | 18% |
| COc1cccc(-c2nc(-c3ccccc3)[nH]c2-c2ccncc2)c1 [SB-610250] | 0% | 27% | 8% | 0% | 2% | 0% | 19% | 47% | 66% | 68% |
| COc1cccc(C2=C(Nc3cccc(O)c3)C(=O)NC2=O)c1 [SB-390771] | 61% | 17% | 72% | 45% | 37% | 100% | 10% | 0% | 32% | 29% |
| CNc1nccc(-c2ccc3c(N)n[nH]c3c2)n1 [GSK2206003] | 84% | 48% | 95.5% | 11% | 6% | 0% | 6% | 0% | 20% | 28% |
| O=C(O)C(F)(F)F.O=c1[nH]ccc2nc(N[C@@H]3CCNC3)nc(Nc3cc(Cl)cc(Cl)c3)c12 [GSK2188764] | 95.9% | 34% | 82% | 0% | 69% | 18% | 56% | 94% | 79% | 91.3% |
| CC(=O)Nc1cn2nc(Oc3cccc(NC(=O)c4cccc(C(F)(F)F)c4)c3)ccc2n1 | 13% | 54% | 0% | 82% | 100% | 44% | 21% | 12% | 4% | 44% |
| CC(C)c1nc(-c2cccc(NS(=O)(=O)c3c(F)cccc3F)c2)c(-c2ccnc(Nc3ccc(N4CCOCC4)nc3)n2)s1.Cl [GSK1723980] | 0% | 0% | 0% | 0% | 52% | 96.5% | 0% | 95.1% | 0% | 10% |
| Cc1ccc(O)cc1Nc1ccnc2cc(-c3ccc(CN4CCCCC4)o3)ccc12 [GW557777] | 0% | 0% | 0% | 0% | 96.7% | 82% | 44% | 84% | 27% | 34% |
| COc1cccc(CC(=O)N2CCc3cc(-c4cn(C)c5ncnc(N)c45)ccc32)c1 [GSK2608899] | 0% | 13% | 0% | 0% | 96.9% | 14% | 8% | 0% | 39% | 77% |
| Cc1cccc(Nc2nc(NCCN)ncc2C(N)=O)c1 [GSK1292139] | 22% | 47% | 0% | 23% | 88% | 22% | 76% | 72% | 52% | 84% |
| CN(c1ccc(NC(=O)Nc2cccc(Cl)c2)cc1)c1ccnc(N)n1.Cl [GW830707] | 0% | 0% | 0% | 0% | 99.5% | 7% | 0% | 0% | 18% | 0% |
| O=C(Nc1n[nH]c2cc(-c3cccs3)ccc12)C1CC1 [SB-731284] | 21% | 13% | 0% | 0% | 0% | 13% | 0% | 20% | 0% | 8% |
| CCOc1nccc(-c2c(-c3ccc(F)cc3)ncn2C2CCNCC2)n1 [SB-249175] | 0% | 11% | 100% | 31% | 28% | 0% | 45% | 97.4% | 95.3% | 99.4% |
| c1ccc(Oc2ccc(Nc3ccnc4cc(-c5ccc(CN6CCCCC6)o5)ccc34)cc2)nc1 [GW567143] | 0% | 0% | 6% | 0% | 54% | 71% | 12% | 1% | 10% | 13% |
| Cn1cc(-c2ccc3c(c2)CCN3C(=O)Cc2cc(F)cc(F)c2F)c2c(N)ncnc21 [GSK2634140] | 0% | 24% | 16% | 0% | 87% | 0% | 17% | 0% | 13% | 47% |
| Nc1ncc(-c2cn[nH]c2)c2scc(-c3ccc4c(c3)CCN4C(=O)Cc3ccccc3)c12 [GSK2593067] | 0% | 0% | 55% | 51% | 99.9% | 68% | 9% | 0% | 4% | 32% |
| O=C1NC(=O)C(c2ccccc2Cl)=C1Nc1cccc(Cl)c1 [SB-342409] | 73% | 7% | 28% | 0% | 33% | 0% | 9% | 0% | 16% | 17% |
| Cc1ccccc1CC(=O)N1CCc2cc(-c3cn(C)c4ncnc(N)c34)ccc21 [GSK2603346] | 0% | 6% | 0% | 0% | 89% | 0% | 22% | 9% | 9% | 84% |
| CN(C)c1ncnc2nc[nH]c12 [SKF-31736] | 23% | 0% | 0% | 0% | 6% | 0% | 0% | 0% | 0% | 4% |
| CN(c1ccc(F)c(NC(=O)c2cccc(OC(C)(C)C#N)c2Cl)c1)c1ccc2nc(NC(=O)C3CC3)sc2n1 | 0% | 0% | 0% | 17% | 99.8% | 16% | 14% | 9% | 0% | 0% |
| Cc1ccc(O)cc1Nc1ccnc2ccc(C(C)(C)C)cc12 [GW856805] | 26% | 0% | 3% | 0% | 32% | 53% | 20% | 40% | 13% | 1% |
| CN(C)CCNS(=O)(=O)c1ccc(-c2ccnc3[nH]ccc23)cc1 [GSK977620] | 92.3% | 70% | 94.4% | 0% | 27% | 0% | 16% | 29% | 38% | 48% |
| Fc1cc(Cl)ccc1Nc1ccnc2cc(-c3ccc(CN4CCSCC4)o3)ccc12 [GW560106] | 0% | 0% | 22% | 52% | 92.3% | 13% | 0% | 0% | 6% | 27% |
| N#CC1(c2cccc(C(=O)Nc3cccc(Oc4ccc5nc(NC(=O)C6CC6)sc5n4)c3)c2)CC1 | 4% | 0% | 17% | 87% | 100% | 25% | 0% | 0% | 14% | 0% |
